# Test results published in PubChem BioAssay (EPA / NIEHS).
# Results filed as inconclusive are left out. Activity calls are given as the source filed them. How the source made its calls, unless noted: active means hit-call score of the fitted dose curve at least 0.9, where 1 is the maximum; inactive means score below 0.9.
# What was measured:
# [1] = molecular target: Glucocorticoid receptor (Homo sapiens) (UniProt P04150); test: ATG_GR_TRANS: Attagene TRANS-FACTORIAL HepG2 Assay for human Glucocorticoid Receptor (GR) (AID 2282978; active means hit-call score of the fitted dose curve at least 0.9, where 1 is the maximum;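 further: activators score as hits since higher reporter transcript over DMSO is fitted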); settings: HepG2 Attagene TRANS GR reporter, mRNA transcription
# Sequence of Glucocorticoid receptor (Homo sapiens) (P04150 whole entry, looked up, the tested form may be a part): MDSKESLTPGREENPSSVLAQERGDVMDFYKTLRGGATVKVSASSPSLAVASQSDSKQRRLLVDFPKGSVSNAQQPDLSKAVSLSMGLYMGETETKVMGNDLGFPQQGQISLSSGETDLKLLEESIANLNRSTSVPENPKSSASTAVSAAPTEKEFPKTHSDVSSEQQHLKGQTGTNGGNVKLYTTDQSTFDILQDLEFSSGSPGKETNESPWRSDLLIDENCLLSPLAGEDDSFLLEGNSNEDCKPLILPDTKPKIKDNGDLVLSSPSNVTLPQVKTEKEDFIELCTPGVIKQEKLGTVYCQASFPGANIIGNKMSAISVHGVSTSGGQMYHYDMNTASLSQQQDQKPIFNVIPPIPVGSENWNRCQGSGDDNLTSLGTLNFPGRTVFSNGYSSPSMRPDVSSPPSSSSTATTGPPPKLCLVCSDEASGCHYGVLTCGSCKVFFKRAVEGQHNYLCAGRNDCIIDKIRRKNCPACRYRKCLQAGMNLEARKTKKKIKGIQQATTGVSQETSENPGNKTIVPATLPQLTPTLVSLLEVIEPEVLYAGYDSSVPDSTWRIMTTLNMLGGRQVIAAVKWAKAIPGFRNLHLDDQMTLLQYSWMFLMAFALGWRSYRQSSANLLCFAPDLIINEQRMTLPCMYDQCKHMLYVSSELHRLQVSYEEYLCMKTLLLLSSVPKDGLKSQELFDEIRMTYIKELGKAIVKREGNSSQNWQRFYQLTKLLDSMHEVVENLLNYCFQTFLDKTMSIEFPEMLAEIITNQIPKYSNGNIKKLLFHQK
# Summary of the method: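 Fluorescent capillary-electrophoresis quantitation of reporter mRNA is the readout, taken 24 h after dosing human HepG2 cells carrying transiently transfected GAL4-UAS reporter units activated by chimeric NR-GAL4 fusions; activity scored as induction over DMSO.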
# [2] = molecular target: Oxysterols receptor LXR-alpha (Homo sapiens) (UniProt Q13133); test: ATG_LXRa_TRANS: Attagene TRANS-FACTORIAL HepG2 Assay for human Liver X Receptor alpha (LXRa) (AID 2282980; active means hit-call score of the fitted dose curve at least 0.9, where 1 is the maximum); settings: HepG2 Attagene TRANS reporter, LXRa transactivation
# Sequence of Oxysterols receptor LXR-alpha (Homo sapiens) (Q13133 whole entry, looked up, the tested form may be a part): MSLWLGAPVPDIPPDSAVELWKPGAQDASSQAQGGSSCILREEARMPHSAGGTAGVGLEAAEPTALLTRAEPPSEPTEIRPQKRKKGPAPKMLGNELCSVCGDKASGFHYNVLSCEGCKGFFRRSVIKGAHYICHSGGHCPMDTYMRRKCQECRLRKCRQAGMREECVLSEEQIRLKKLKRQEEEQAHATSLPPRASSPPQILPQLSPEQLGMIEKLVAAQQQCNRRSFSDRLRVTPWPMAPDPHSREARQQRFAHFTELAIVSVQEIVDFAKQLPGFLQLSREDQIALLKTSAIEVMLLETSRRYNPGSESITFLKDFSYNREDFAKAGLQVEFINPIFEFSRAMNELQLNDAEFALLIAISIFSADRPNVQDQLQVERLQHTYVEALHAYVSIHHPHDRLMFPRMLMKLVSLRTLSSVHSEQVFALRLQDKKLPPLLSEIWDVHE
# Summary of the method: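 Transfect HepG2 with GAL4-UAS multiplex reporter constructs (TRANS format, chimeric receptor-GAL4); treat 24 h; extract RNA, reverse-transcribe, PCR-amplify, FAM-label, HpaI-digest; resolve fragments by capillary electrophoresis. Upward response vs DMSO.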
# [3] = molecular target: Hepatocyte nuclear factor 4-alpha (Homo sapiens) (UniProt P41235); test: ATG_HNF4a_TRANS: Attagene TRANS-FACTORIAL HepG2 Assay for human Hepatocyte Nuclear Factor 4 alpha (HNF4a) (AID 2282982; active means hit-call score of the fitted dose curve at least 0.9, where 1 is the maximum); settings: HepG2 HNF4a transactivation reporter, mRNA readout
# Sequence of Hepatocyte nuclear factor 4-alpha (Homo sapiens) (P41235 whole entry, looked up, the tested form may be a part): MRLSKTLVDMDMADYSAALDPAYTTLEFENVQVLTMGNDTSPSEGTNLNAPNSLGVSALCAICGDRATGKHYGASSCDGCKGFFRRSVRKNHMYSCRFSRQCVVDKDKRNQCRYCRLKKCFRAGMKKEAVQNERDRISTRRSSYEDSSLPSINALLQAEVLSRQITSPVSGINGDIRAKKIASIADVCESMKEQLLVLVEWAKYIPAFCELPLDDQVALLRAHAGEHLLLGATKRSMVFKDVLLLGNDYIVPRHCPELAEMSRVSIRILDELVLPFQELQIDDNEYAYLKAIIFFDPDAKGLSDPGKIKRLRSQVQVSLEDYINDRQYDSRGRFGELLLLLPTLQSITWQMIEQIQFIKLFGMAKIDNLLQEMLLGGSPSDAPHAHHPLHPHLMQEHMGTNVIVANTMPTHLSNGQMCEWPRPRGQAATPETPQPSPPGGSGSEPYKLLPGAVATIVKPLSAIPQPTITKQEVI
# Summary of the method: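 Using HepG2 liver cells transfected with GAL4-UAS reporter units, chemical-induced mRNA increases were assessed after 24 hours. Fluorescent RT-PCR fragments were separated by capillary electrophoresis and compared with DMSO negative controls.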
# [4] = ATG_M_06_TRANS: Attagene TRANS-FACTORIAL HepG2 Assay for M06 Transcription Factor (Internal Marker) (AID 2282983; active means hit-call score of the fitted dose curve at least 0.9, where 1 is the maximum); settings: HepG2 Attagene TRANS M06 internal marker reporter
# Summary of the method: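 Background control endpoint: reporter mRNA from transiently transfected HepG2 after 24 h dosing, detected by RT-PCR with capillary electrophoresis fluorescence. Analysed for gain versus DMSO.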
# [5] = molecular target: Nuclear receptor subfamily 4 group A member 2 (Homo sapiens) (UniProt P43354); test: ATG_NURR1_TRANS: Attagene TRANS-FACTORIAL HepG2 Assay for human Nuclear Receptor Related Protein 1 (NURR1) (AID 2282985; active means hit-call score of the fitted dose curve at least 0.9, where 1 is the maximum); settings: HepG2 Attagene TRANS reporter, mRNA readout
# Sequence of Nuclear receptor subfamily 4 group A member 2 (Homo sapiens) (P43354 whole entry, looked up, the tested form may be a part): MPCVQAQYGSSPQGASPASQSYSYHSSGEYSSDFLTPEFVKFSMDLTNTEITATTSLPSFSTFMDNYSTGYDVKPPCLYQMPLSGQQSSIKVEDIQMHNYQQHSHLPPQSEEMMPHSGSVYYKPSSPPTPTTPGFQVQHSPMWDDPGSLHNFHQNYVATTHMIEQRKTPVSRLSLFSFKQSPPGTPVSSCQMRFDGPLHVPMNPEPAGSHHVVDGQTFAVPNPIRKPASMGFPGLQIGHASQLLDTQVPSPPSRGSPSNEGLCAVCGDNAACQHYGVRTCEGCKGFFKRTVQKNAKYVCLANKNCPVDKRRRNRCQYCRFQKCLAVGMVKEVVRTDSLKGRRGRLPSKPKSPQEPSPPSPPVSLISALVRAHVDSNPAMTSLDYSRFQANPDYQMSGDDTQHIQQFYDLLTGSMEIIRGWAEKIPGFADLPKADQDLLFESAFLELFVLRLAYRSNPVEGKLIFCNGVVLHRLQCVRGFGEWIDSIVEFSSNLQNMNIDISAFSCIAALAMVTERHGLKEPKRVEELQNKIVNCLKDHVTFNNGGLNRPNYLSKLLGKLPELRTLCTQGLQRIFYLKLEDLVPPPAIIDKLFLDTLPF
# Summary of the method: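 Chimeric NR-Gal4 proteins were expressed in human HepG2 cells bearing GAL4-UAS reporter units, and induced reporter mRNA was quantified 24 h post-dosing by RT-PCR and capillary electrophoresis.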
# [6] = molecular target: Transcriptional activator Myb (Homo sapiens) (UniProt P10242); test: ATG_Myb_CIS: Attagene CIS-FACTORIAL HepG2 Assay for human Myeloblastosis (Myb) Proto-Oncogene Transcription Factor (AID 2282986); settings: HepG2 Attagene CIS-FACTORIAL Myb reporter transcription; actives raise or lower the signal
# Sequence of Transcriptional activator Myb (Homo sapiens) (P10242 whole entry, looked up): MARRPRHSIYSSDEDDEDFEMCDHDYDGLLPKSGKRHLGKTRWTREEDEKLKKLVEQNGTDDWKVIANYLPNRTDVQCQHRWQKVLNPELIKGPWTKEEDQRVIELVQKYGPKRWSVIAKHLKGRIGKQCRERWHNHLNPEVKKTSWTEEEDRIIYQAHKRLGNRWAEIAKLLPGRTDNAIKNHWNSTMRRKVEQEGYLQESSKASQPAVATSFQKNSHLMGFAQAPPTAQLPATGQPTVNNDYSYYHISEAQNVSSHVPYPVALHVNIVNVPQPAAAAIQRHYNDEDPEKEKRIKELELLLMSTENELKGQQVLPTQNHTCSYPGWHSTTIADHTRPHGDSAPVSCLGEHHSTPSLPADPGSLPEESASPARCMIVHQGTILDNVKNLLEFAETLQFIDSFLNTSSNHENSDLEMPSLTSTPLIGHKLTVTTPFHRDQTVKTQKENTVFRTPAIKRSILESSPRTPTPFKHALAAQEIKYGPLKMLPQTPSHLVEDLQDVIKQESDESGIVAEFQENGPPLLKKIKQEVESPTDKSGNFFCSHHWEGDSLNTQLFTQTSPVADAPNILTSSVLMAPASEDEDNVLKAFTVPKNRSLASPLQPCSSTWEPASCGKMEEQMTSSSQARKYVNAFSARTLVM
# Summary of the method: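 Reporter transcript levels, quantified by fluorescent RT-PCR and capillary electrophoresis, serve as the read-out. Transfected HepG2 cells carrying cis-promoter reporter units are dosed for 24 hours, and curves are fitted bidirectionally against DMSO controls.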
# [7] = molecular target: Nuclear respiratory factor 1 (Homo sapiens) (UniProt Q16656); test: ATG_NRF1_CIS: Attagene CIS-FACTORIAL HepG2 Assay for human Nuclear Respiratory Factor 1 (NRF1) Orphan Gene (AID 2282987); settings: HepG2 NRF1 cis-element reporter, Attagene multiplex; actives raise or lower the signal
# Sequence of Nuclear respiratory factor 1 (Homo sapiens) (Q16656 whole entry, looked up): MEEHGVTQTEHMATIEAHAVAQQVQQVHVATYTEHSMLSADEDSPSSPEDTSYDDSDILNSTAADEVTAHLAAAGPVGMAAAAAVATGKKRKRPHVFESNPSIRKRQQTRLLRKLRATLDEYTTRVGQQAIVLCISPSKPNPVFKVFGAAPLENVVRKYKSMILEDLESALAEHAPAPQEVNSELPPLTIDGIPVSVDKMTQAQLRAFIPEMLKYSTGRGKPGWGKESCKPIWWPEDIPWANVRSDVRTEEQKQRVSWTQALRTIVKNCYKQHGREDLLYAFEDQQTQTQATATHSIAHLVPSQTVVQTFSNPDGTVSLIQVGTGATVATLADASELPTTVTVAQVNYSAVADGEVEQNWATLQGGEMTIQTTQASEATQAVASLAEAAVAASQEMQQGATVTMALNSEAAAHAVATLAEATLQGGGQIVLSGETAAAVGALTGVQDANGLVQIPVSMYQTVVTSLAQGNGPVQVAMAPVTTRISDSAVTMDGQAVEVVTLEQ
# Summary of the method: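 Multiplexed cis-reporter assay, HepG2 cells, 24 h treatment. Total RNA → oligo(dT) RT → PCR with reporter-specific primers → 6-FAM primer extension → HpaI cut → CE. Bidirectional fit vs DMSO.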
# [8] = ATG_NFI_CIS: Attagene CIS-FACTORIAL HepG2 Assay for human Nuclear Factor I (NFI) (AID 2282989); settings: HepG2 cis-regulatory reporter, NFI response element transcription; actives raise or lower the signal
# Summary of the method: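 HepG2 cells transiently transfected with cis-element-driven multiplexed reporter transcription units, dosed for 24 h. Reporter mRNA quantified by RT-PCR, fluorescent labelling, HpaI digestion and capillary electrophoresis; bidirectional fit versus DMSO baseline.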
# [9] = molecular target: Myc proto-oncogene protein (Homo sapiens) (UniProt P01106); test: ATG_Myc_CIS: Attagene CIS-FACTORIAL HepG2 Assay for human Myelocytomatosis (Myc) Proto-Oncogene Transcription Factor (AID 2282990); settings: HepG2, Attagene cis-reporter transcription factor activity; actives raise or lower the signal
# Sequence of Myc proto-oncogene protein (Homo sapiens) (P01106 whole entry, looked up): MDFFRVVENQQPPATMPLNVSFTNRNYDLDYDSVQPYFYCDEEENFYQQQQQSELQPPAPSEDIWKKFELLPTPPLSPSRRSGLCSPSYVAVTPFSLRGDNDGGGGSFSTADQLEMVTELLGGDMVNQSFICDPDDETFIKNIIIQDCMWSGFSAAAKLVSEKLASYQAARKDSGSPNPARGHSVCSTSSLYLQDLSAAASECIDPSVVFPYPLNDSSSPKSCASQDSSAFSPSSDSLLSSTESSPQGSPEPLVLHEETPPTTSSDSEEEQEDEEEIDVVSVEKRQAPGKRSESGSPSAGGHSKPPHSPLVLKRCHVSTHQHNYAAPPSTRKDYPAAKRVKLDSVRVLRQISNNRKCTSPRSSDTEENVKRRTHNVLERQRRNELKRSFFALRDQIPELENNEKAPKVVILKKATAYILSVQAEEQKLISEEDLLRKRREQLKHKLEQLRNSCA
# Summary of the method: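 Multiplexed cis-reporter transcription in HepG2 cells after 24 h chemical treatment. Reporter mRNA measured by RT-PCR and capillary electrophoresis fluorescence; activity fitted bidirectionally against DMSO control.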
# [10] = ATG_NF_kB_CIS: Attagene CIS-FACTORIAL HepG2 Assay for human Nuclear Factor Kappa B (NF-kB) (AID 2282991); settings: HepG2 Attagene cis-factorial NF-kB reporter mRNA; actives raise or lower the signal
# Summary of the method: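 Transient MRTU transfection of human HepG2 liver cells → 24 h chemical exposure → total RNA, oligo(dT) RT → PCR, 6-FAM primer extension, HpaI digest 2 h 37 C → CE fragment analysis. Bidirectional fitting, DMSO negative control.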
# [11] = ATG_NRF2_ARE_CIS: Attagene CIS-FACTORIAL HepG2 Assay for human Nuclear Factor Erythroid 2 Related Factor 2 (NFR2) response to Antioxidant Response Elements (ARE) (AID 2282992); settings: HepG2 Attagene ARE/NRF2 reporter, transcription factor activity; actives raise or lower the signal
# Summary of the method: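 Using transiently transfected HepG2 cells exposed for 24 h, reporter mRNA levels were determined by RT-PCR with fluorescent primer extension and capillary electrophoresis, analysed for gain or loss of signal against DMSO.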
# [12] = ATG_Oct_MLP_CIS: Attagene CIS-FACTORIAL HepG2 Assay for human Octamer-Binding Transcription Factor (Oct) (AID 2282993); settings: HepG2 Attagene cis-factorial Oct reporter, mRNA; actives raise or lower the signal
# Summary of the method: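 HepG2 cells transiently transfected with cis-promoter-driven multiplexed reporter transcription units, dosed for 24 h. Reporter mRNA quantified by RT-PCR, fluorescent labelling, HpaI digestion and capillary electrophoresis; bidirectional fits versus DMSO baseline.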
# [13] = molecular target: Cellular tumor antigen p53 (Homo sapiens) (UniProt P04637); test: ATG_p53_CIS: Attagene CIS-FACTORIAL HepG2 Assay for human p53 Transcription Factor (AID 2282994); settings: HepG2 p53 cis-element reporter, Attagene mRNA; actives raise or lower the signal
# Sequence of Cellular tumor antigen p53 (Homo sapiens) (P04637 whole entry, looked up, the tested form may be a part): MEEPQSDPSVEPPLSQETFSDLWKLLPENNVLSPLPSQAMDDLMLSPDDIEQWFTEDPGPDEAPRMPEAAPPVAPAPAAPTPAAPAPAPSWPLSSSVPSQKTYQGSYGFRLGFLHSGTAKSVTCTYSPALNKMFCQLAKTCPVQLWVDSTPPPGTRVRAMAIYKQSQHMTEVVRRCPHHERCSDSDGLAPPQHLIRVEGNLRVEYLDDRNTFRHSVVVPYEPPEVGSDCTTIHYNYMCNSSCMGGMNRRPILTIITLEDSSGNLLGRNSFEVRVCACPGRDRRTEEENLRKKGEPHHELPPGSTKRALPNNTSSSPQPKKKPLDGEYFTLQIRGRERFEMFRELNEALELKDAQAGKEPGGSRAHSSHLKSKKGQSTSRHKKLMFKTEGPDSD
# Summary of the method: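 In HepG2 cells, reporter transcription units under cis-regulatory promoters were transiently introduced. Following 24 h treatment, RNA was processed to labelled, digested cDNA fragments read by capillary electrophoresis; fitting was bidirectional versus DMSO.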
# [14] = molecular target: Oxysterols receptor LXR-beta (Homo sapiens) (UniProt P55055); test: ATG_LXRb_TRANS: Attagene TRANS-FACTORIAL HepG2 Assay for human Liver X Receptor beta (LXRb) (AID 2282981; active means hit-call score of the fitted dose curve at least 0.9, where 1 is the maximum); settings: HepG2 Attagene TRANS GAL4-LXRb reporter, mRNA
# Sequence of Oxysterols receptor LXR-beta (Homo sapiens) (P55055 whole entry, looked up, the tested form may be a part): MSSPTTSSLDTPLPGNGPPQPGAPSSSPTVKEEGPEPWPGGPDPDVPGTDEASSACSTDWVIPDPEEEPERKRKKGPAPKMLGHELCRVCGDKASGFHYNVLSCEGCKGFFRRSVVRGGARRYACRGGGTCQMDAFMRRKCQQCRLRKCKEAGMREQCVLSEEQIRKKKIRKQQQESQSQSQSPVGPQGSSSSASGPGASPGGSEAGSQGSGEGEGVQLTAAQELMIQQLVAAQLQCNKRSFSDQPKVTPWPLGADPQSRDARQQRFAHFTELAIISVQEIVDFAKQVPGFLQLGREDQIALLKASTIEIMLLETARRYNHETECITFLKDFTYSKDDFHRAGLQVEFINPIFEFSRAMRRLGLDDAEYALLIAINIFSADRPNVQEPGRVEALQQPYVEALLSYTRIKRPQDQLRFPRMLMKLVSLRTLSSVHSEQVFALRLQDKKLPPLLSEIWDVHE
# Summary of the method: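 Liver-derived HepG2 cells transfected with Gal4-responsive reporters were dosed for 24 h. Activation was scored as rise in reporter mRNA, by RT-PCR and capillary electrophoresis, above DMSO baseline.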
# [15] = ATG_M_32_TRANS: Attagene TRANS-FACTORIAL HepG2 Assay for M32 Transcription Factor (Internal Marker) (AID 2282984; active means hit-call score of the fitted dose curve at least 0.9, where 1 is the maximum); settings: HepG2 Attagene TRANS M32 internal marker reporter
# Summary of the method: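 Fluorescence-detected mRNA induction, HepG2 liver cells, 24 h after dosing. Multiple GAL4-UAS reporter units introduced by transient transfection; background-control endpoint analysed for gain of signal against DMSO.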
# [16] = BSK_3C_TissueFactor: BioMAP Diversity Plus: 3C Assay for Tissue Factor Biomarker Activity (AID 2282997); settings: BioMAP 3C HUVEC, tissue factor biomarker readout; actives raise or lower the signal
# Summary of the method: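 After a 24 h chemical exposure of primary human umbilical vein endothelial cells, Tissue Factor levels were quantified by ELISA.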
# [17] = BSK_3C_uPAR: BioMAP Diversity Plus: 3C Assay for Urokinase-type plasminogen activator receptor (uPAR) Biomarker Activity (AID 2282998); settings: BioMAP 3C HUVEC, uPAR biomarker ELISA; actives raise or lower the signal
# Summary of the method: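 Human umbilical vein endothelial primary cells were exposed to test chemical for 24 h. Cell-surface uPAR was then quantified by ELISA, and responses were fitted bidirectionally against DMSO as negative control and baseline.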
# [18] = BSK_3C_VCAM1: BioMAP Diversity Plus: 3C Assay for Vascular cell adhesion molecule 1 (VCAM1) Biomarker Activity (AID 2282999); settings: BioMAP 3C HUVEC, VCAM1 ELISA, cytokine-stimulated; actives raise or lower the signal
# Summary of the method: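 Vascular primary endothelium (human umbilical vein) was exposed to chemicals and assayed 24 h later. VCAM-1 levels came from ELISA, with DMSO serving as baseline for bidirectional fitting.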
# [19] = BSK_4H_Eotaxin3: BioMAP Diversity Plus: 4H Assay for Eotaxin 3 Biomarker Activity (AID 2283000); settings: primary human endothelial cells (HUVEC); actives raise or lower the signal;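 further: CCL26 protein level quantified by ELISA in parallel with SRB cytotoxicity check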
# Summary of the method: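 Chemicals were added to human umbilical vein endothelium cultures, and Eotaxin-3 was quantified by ELISA at 24 h. Values were derived by bidirectional fitting with DMSO serving as negative control and activity baseline.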
smiles,measurement,setting,value
CC(C)C1=CC2=CC[C@@H]3[C@](C)(CCC[C@@]3(C)C(=O)O)[C@H]2CC1,outcome,[1],inactive
same,AC50,[2],26.8 µM (active)
same,outcome,[3],inactive
same,outcome,[4],inactive
same,AC50,[5],111 µM (active)
same,outcome,[6],inactive
same,outcome,[7],inactive
same,outcome,[8],inactive
same,outcome,[9],inactive
same,AC50,[10],157 µM (active)
same,AC50,[11],19.8 µM (active)
same,outcome,[12],inactive
same,outcome,[13],inactive
CC(=O)OCC(=O)[C@@]12N=C(C)O[C@@H]1C[C@H]1[C@@H]3CCC4=CC(=O)C=C[C@]4(C)[C@H]3[C@@H](O)C[C@@]12C,AC50,[1],0.0827 µM (active)
same,outcome,[2],inactive
same,outcome,[14],inactive
same,outcome,[15],inactive
same,AC50,[5],17.1 µM (active)
same,outcome,[6],inactive
same,outcome,[7],inactive
same,outcome,[8],inactive
same,outcome,[9],inactive
same,outcome,[10],inactive
same,outcome,[11],inactive
same,outcome,[12],inactive
same,outcome,[13],inactive
CC(C)c1ccc2cc(C(C)C)ccc2c1,outcome,[1],inactive
same,outcome,[14],inactive
same,outcome,[3],inactive
same,outcome,[4],inactive
same,outcome,[5],inactive
same,outcome,[6],inactive
same,outcome,[7],inactive
same,outcome,[8],inactive
same,outcome,[9],inactive
same,outcome,[10],inactive
same,AC50,[11],100 µM (active)
same,outcome,[12],inactive
O=C(O)CCCC[C@@H]1SC[C@@H]2NC(=O)N[C@@H]21,outcome,[1],inactive
same,outcome,[2],inactive
same,outcome,[14],inactive
same,outcome,[15],inactive
same,outcome,[6],inactive
same,outcome,[7],inactive
same,outcome,[8],inactive
same,outcome,[9],inactive
same,outcome,[10],inactive
same,outcome,[11],inactive
same,outcome,[12],inactive
CC1(C)O[C@@H]2C[C@H]3[C@@H]4C[C@H](F)C5=CC(=O)CC[C@]5(C)[C@H]4[C@@H](O)C[C@]3(C)[C@]2(C(=O)CO)O1,AC50,[1],0.0728 µM (active)
same,outcome,[2],inactive
same,outcome,[14],inactive
same,outcome,[4],inactive
same,outcome,[15],inactive
same,outcome,[5],inactive
same,outcome,[6],inactive
same,outcome,[7],inactive
same,outcome,[8],inactive
same,outcome,[9],inactive
same,outcome,[10],inactive
same,outcome,[11],inactive
same,outcome,[12],inactive
same,outcome,[13],inactive
C=CCOCC(O)CCl (configuration not stated),outcome,[1],inactive
same,outcome,[2],inactive
same,outcome,[3],inactive
same,outcome,[4],inactive
same,outcome,[15],inactive
same,outcome,[5],inactive
same,outcome,[6],inactive
same,outcome,[7],inactive
same,outcome,[8],inactive
same,outcome,[9],inactive
same,outcome,[10],inactive
same,AC50,[11],63 µM (active)
same,outcome,[12],inactive
same,outcome,[13],inactive
same,outcome,[16],inactive
same,outcome,[17],inactive
same,outcome,[18],inactive
same,outcome,[19],inactive
CCN(CC)c1ccc(C(=O)c2ccccc2C(=O)O)c(O)c1,outcome,[1],inactive
same,outcome,[2],inactive
same,outcome,[4],inactive
same,outcome,[15],inactive
same,outcome,[6],inactive
same,outcome,[7],inactive
same,outcome,[8],inactive
same,outcome,[9],inactive
same,outcome,[10],inactive
same,outcome,[11],inactive
same,outcome,[12],inactive
CCC(=O)Oc1ccc(/C(CC)=C(\CC)c2ccc(OC(=O)CC)cc2)cc1,outcome,[1],inactive
same,outcome,[14],inactive
same,outcome,[3],inactive
same,outcome,[4],inactive
same,AC50,[5],26.1 µM (active)
same,outcome,[6],inactive
same,AC50,[7],26.9 µM (active)
same,AC50,[8],25.2 µM (active)
same,outcome,[9],inactive
same,AC50,[10],33.7 µM (active)
same,outcome,[11],inactive
same,outcome,[12],inactive
same,AC50,[13],27.9 µM (active)
CC(C)CC(O)Cc1ccccc1 (configuration not stated),outcome,[1],inactive
same,outcome,[2],inactive
same,outcome,[4],inactive
same,outcome,[15],inactive
same,outcome,[6],inactive
same,outcome,[8],inactive
same,outcome,[9],inactive
same,AC50,[11],41.9 µM (active)
same,outcome,[12],inactive
same,outcome,[13],inactive
O=C1c2ccccc2C(=O)C1c1nc2ccccc2c(Br)c1O,outcome,[1],inactive
same,outcome,[2],inactive
same,outcome,[14],inactive
same,outcome,[3],inactive
same,outcome,[15],inactive
same,outcome,[5],inactive
same,outcome,[6],inactive
same,outcome,[8],inactive
same,outcome,[9],inactive
same,AC50,[10],28.4 µM (active)
same,outcome,[12],inactive
same,outcome,[13],inactive
